{"source": "PubChem BioAssay (NCATS)", "note": "Inconclusive results are not listed. Calls of active or inactive are those of the source. Calls follow the shape of the dose curve; as a rule, active = well fitted inhibition curve with a large enough effect; inconclusive = small, poorly fitted or top-dose-only effect; inactive = flat fitted curve, though single readings scatter.", "data": [{"system": "Zika virus NS2B-NS3 protease", "experiment": "Primary screen GU AMC qHTS for Zika virus inhibitors (AID 1347154);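 also: 0% = no-inhibitor control and -100% = no-enzyme control; nearly all actives have a fitted effect of over 70% in size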", "details": "Zika NS2B-NS3 unlinked protease, AMC fluorogenic substrate; series mostly up to 54.1 µM; activity change, negative = inhibition: at the top concentration", "procedure,_shortened": "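Fluorogenic AMC-substrate cleavage by noncovalent NS2B-NS3 protease complex (25 nM, pH 8.0 Tris buffer with Tween 20) followed for 15 minutes at room temperature (~20% conversion). Percent inhibition from ex340/em450 signal change, fitted by 4-parameter Hill equation.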", "values": [{"compound": "Nc1cc(-c2ccncc2)c[nH]c1=O", "activity change, negative = inhibition": "-0.851% (inactive)"}, {"compound": "CN1CCC[C@H]1c1cccnc1", "activity change, negative = inhibition": "5.79% (inactive)"}, {"compound": "Cc1c(C(=O)O)c(O)cc2c1C(=O)c1c(O)c([C@@H]3O[C@H](CO)[C@@H](O)[C@H](O)[C@H]3O)c(O)c(O)c1C2=O", "activity change, negative = inhibition": "-20.8% (inactive)"}, {"compound": "Cc1nc2ccccc2n1Cc1ccc(Cl)cc1", "activity change, negative = inhibition": "-6.25% (inactive)"}, {"compound": "COC(=O)C1=C(C)NC(C)=C(C(=O)OCC(C)=O)C1c1ccccc1[N+](=O)[O-]", "note": "(stereo not given)", "activity change, negative = inhibition": "-2.21% (inactive)"}, {"compound": "CCCCC1C(=O)N(c2ccccc2)N(c2ccc(O)cc2)C1=O", "note": "(stereo not given)", "activity change, negative = inhibition": "-12.2% (inactive)"}, {"compound": "Cc1[nH]cnc1CN1CCc2c(c3ccccc3n2C)C1=O", "activity change, negative = inhibition": "-6.73% (inactive)"}, {"compound": "CNC(=O)c1c(I)c(NC(=O)CCCCC(=O)Nc2c(I)c(C(=O)O)c(I)c(C(=O)NC)c2I)c(I)c(C(=O)O)c1I", "activity change, negative = inhibition": "-2.04% (inactive)"}, {"compound": "Clc1ccccc1-c1nc(-c2ccncc2)no1", "activity change, negative = inhibition": "-2.17% (inactive)"}, {"compound": "O=C1CN(/N=C/c2ccc(-c3ccc([N+](=O)[O-])cc3)o2)C(=O)N1", "activity change, negative = inhibition": "16.9% [at 104 µM] (inactive)"}, {"compound": "CCCOC(=O)c1ccc(O)cc1", "activity change, negative = inhibition": "6.4% [at 104 µM] (inactive)"}, {"compound": "CCCCCCCCCCCC(=O)[O][Sn]([CH2]CCC)([CH2]CCC)[O]C(=O)CCCCCCCCCCC", "activity change, negative = inhibition": "-7.38% (inactive)"}, {"compound": "CC(C)(C=O)Cc1cc(C(C)(C)C)c(O)c(C(C)(C)C)c1", "activity change, negative = inhibition": "-1.71% (inactive)"}, {"compound": "CO[C@@]1(NC(=O)Cc2cccs2)C(=O)N2C(C(=O)O)=C(COC(N)=O)CS[C@@H]21", "activity change, negative = inhibition": "-5.42% (inactive)"}, {"compound": "O=c1cc(-c2ccccc2)oc2ccccc12", "activity change, negative = inhibition": "-5.73% [at 104 µM] (inactive)"}]}]}
